The values below come from the supplement of paper PMC12808144.

The subject of one assay is Mel-DCC-11-R. Description: cell viability relative to DMSO control (fraction of DMSO control); higher = less cytotoxic, active = 0.8 or less. The following applies: 1 µM; 120 h; vemurafenib co-treatment 0 µM. The protocol:
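Same 315-drug TargetMol library at 1 µM in duplicate, 120 h, ATPlite luminescence normalised to DMSO controls, on the vemurafenib-resistant subline Mel-DCC-11-R cultured alone or with 8 µM vemurafenib co-treatment (Mel-DCC-11-R + V).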
For `CC(C)=CCC/C(C)=C/CC/C(C)=C/CC/C(C)=C/CC1=C(C)C(=O)c2ccccc2C1=O` [Menatetrenone], the cell viability was 1.11 (inactive).

Consider `N#Cc1ccnc(N2C(=O)CC[C@H]2C(=O)N(c2cncc(F)c2)[C@H](C(=O)NC2CC(F)(F)C2)c2ccccc2Cl)c1` [Ivosidenib], for which the cell viability is 1.25 (inactive).

For the compound `CCCCCCNC(=O)n1cc(F)c(=O)[nH]c1=O` [Carmofur], the cell viability is 1.12 (inactive).

`CN(C)N=Nc1[nH]cnc1C(N)=O` [Dacarbazine]: the cell viability is 1.04 (inactive).

Consider `CCNC(=O)[C@@H]1CCCN1C(=O)[C@H](CCCN=C(N)N)NC(=O)[C@H](CC(C)C)NC(=O)[C@@H](CC(C)C)NC(=O)[C@H](Cc1ccc(O)cc1)NC(=O)[C@H](CO)NC(=O)[C@H](Cc1c[nH]c2ccccc12)NC(=O)[C@H](Cc1cnc[nH]1)NC(=O)[C@@H]1CCC(=O)N1` [Leuprorelin Acetate], for which the cell viability is 0.854 (inactive).

For the compound `COc1cc2c(Oc3ccc4[nH]c(C)cc4c3F)ncnc2cc1OCCCN1CCCC1` [Cediranib], the cell viability is 0.853 (inactive).

Take `O=c1cc(-c2ccc(O)cc2)oc2cc(O)cc(O)c12` [Apigenin]: the cell viability was 0.972 (inactive).

As for `O=c1cc(O)c(Cl)c[nH]1` [Gimeracil], the cell viability was 0.944 (inactive).

In the case of `Cl.Cl.O=C1c2c(O)ccc(O)c2C(=O)c2c(NCCNCCO)ccc(NCCNCCO)c21` [Mitoxantrone hydrochloride], the cell viability is 1.14 (inactive).

Consider `C=C1CC[C@H](O)C/C1=C/C=C1\CCC[C@]2(C)[C@@H]([C@H](C)/C=C/[C@H](C)C(C)C)CC[C@@H]12` [Vitamin D2], for which the cell viability was 1 (inactive).

In the case of `Nc1ccn([C@@H]2O[C@H](CO)[C@@H](O)C2(F)F)c(=O)n1` [Gemcitabine], the cell viability is 0.869 (inactive).

Turning to `N#CC[C@@H](C1CCCC1)n1cc(-c2ncnc3[nH]ccc23)cn1` [S-Ruxolitinib], the cell viability was 1.01 (inactive).

For `Cc1[nH]c2ccccc2c1CCNCc1ccc(/C=C/C(=O)NO)cc1` [Panobinostat], the cell viability was 0.0716 (active).

`Nc1ccc(F)cc1NC(=O)c1ccc(CNC(=O)/C=C/c2cccnc2)cc1` [Chidamide]: the cell viability is 1.34 (inactive).

Regarding `O=C1c2c(O)ccc(O)c2C(=O)c2c(NCCNCCO)ccc(NCCNCCO)c21` [Mitoxantrone], the cell viability is 1.26 (inactive).

`O.S=c1nc[nH]c2nc[nH]c12` [6-Mercaptopurine monohydrate]: the cell viability is 0.725 (active).

In the case of `CC(C)C[C@H](NC(=O)[C@H](CCc1ccccc1)NC(=O)CN1CCOCC1)C(=O)N[C@@H](Cc1ccccc1)C(=O)N[C@@H](CC(C)C)C(=O)[C@@]1(C)CO1` [Carfilzomib], the cell viability is 0.0186 (active).

`NC(=O)c1ncn([C@@H]2O[C@H](CO)[C@@H](O)[C@H]2O)c1N` [AICAR (Acadesine)]: the cell viability is 1.12 (inactive).

Take `COc1cccc2c1C(=O)c1c(O)c3c(c(O)c1C2=O)C[C@@](O)(C(=O)CO)C[C@@H]3O[C@H]1C[C@H](N)[C@@H](O)[C@H](C)O1.Cl` [Epirubicin hydrochloride]: the cell viability was 0.426 (active).

In the case of `Cc1cn(-c2cc(NC(=O)c3ccc(C)c(Nc4nccc(-c5cccnc5)n4)c3)cc(C(F)(F)F)c2)cn1` [Nilotinib], the cell viability was 1.15 (inactive).

The assay is the same for the next values; noted with them: 1 µM; 120 h; vemurafenib co-treatment 8 µM.
On to `CC(C)=CCC/C(C)=C/CC/C(C)=C/CC/C(C)=C/CC1=C(C)C(=O)c2ccccc2C1=O` [Menatetrenone], for which the cell viability was 1.18 (inactive).

`N#Cc1ccnc(N2C(=O)CC[C@H]2C(=O)N(c2cncc(F)c2)[C@H](C(=O)NC2CC(F)(F)C2)c2ccccc2Cl)c1` [Ivosidenib]: the cell viability is 1.06 (inactive).

Regarding `CCCCCCNC(=O)n1cc(F)c(=O)[nH]c1=O` [Carmofur], the cell viability was 1.06 (inactive).

On to `CN(C)N=Nc1[nH]cnc1C(N)=O` [Dacarbazine], for which the cell viability is 1.17 (inactive).

With `CCNC(=O)[C@@H]1CCCN1C(=O)[C@H](CCCN=C(N)N)NC(=O)[C@H](CC(C)C)NC(=O)[C@@H](CC(C)C)NC(=O)[C@H](Cc1ccc(O)cc1)NC(=O)[C@H](CO)NC(=O)[C@H](Cc1c[nH]c2ccccc12)NC(=O)[C@H](Cc1cnc[nH]1)NC(=O)[C@@H]1CCC(=O)N1` [Leuprorelin Acetate], the cell viability is 0.919 (inactive).

In the case of `COc1cc2c(Oc3ccc4[nH]c(C)cc4c3F)ncnc2cc1OCCCN1CCCC1` [Cediranib], the cell viability was 0.728 (active).

In the case of `O=c1cc(-c2ccc(O)cc2)oc2cc(O)cc(O)c12` [Apigenin], the cell viability is 0.991 (inactive).

For the compound `O=c1cc(O)c(Cl)c[nH]1` [Gimeracil], the cell viability was 1.13 (inactive).

`Cl.Cl.O=C1c2c(O)ccc(O)c2C(=O)c2c(NCCNCCO)ccc(NCCNCCO)c21` [Mitoxantrone hydrochloride]: the cell viability is 0.477 (active).

As for `C=C1CC[C@H](O)C/C1=C/C=C1\CCC[C@]2(C)[C@@H]([C@H](C)/C=C/[C@H](C)C(C)C)CC[C@@H]12` [Vitamin D2], the cell viability was 1.16 (inactive).

On to `Nc1ccn([C@@H]2O[C@H](CO)[C@@H](O)C2(F)F)c(=O)n1` [Gemcitabine], for which the cell viability was 0.709 (active).

For the compound `N#CC[C@@H](C1CCCC1)n1cc(-c2ncnc3[nH]ccc23)cn1` [S-Ruxolitinib], the cell viability is 1.28 (inactive).

As to `Cc1[nH]c2ccccc2c1CCNCc1ccc(/C=C/C(=O)NO)cc1` [Panobinostat], the cell viability was 0.0801 (active).

Consider `Nc1ccc(F)cc1NC(=O)c1ccc(CNC(=O)/C=C/c2cccnc2)cc1` [Chidamide], for which the cell viability is 1.16 (inactive).

As to `O=C1c2c(O)ccc(O)c2C(=O)c2c(NCCNCCO)ccc(NCCNCCO)c21` [Mitoxantrone], the cell viability was 0.574 (active).

Regarding `O.S=c1nc[nH]c2nc[nH]c12` [6-Mercaptopurine monohydrate], the cell viability is 0.881 (inactive).

Take `CC(C)C[C@H](NC(=O)[C@H](CCc1ccccc1)NC(=O)CN1CCOCC1)C(=O)N[C@@H](Cc1ccccc1)C(=O)N[C@@H](CC(C)C)C(=O)[C@@]1(C)CO1` [Carfilzomib]: the cell viability is 0.018 (active).

Consider `NC(=O)c1ncn([C@@H]2O[C@H](CO)[C@@H](O)[C@H]2O)c1N` [AICAR (Acadesine)], for which the cell viability is 1.21 (inactive).

As for `COc1cccc2c1C(=O)c1c(O)c3c(c(O)c1C2=O)C[C@@](O)(C(=O)CO)C[C@@H]3O[C@H]1C[C@H](N)[C@@H](O)[C@H](C)O1.Cl` [Epirubicin hydrochloride], the cell viability is 0.183 (active).

Consider `Cc1cn(-c2cc(NC(=O)c3ccc(C)c(Nc4nccc(-c5cccnc5)n4)c3)cc(C(F)(F)F)c2)cn1` [Nilotinib], for which the cell viability is 1.06 (inactive).
